Bioassay records as filed in PubChem BioAssay.
D3 antag – D3 dopamine receptor (human) antagonism; P35462; D3R cells, DiscoveRx beta-arrestin luminescence, antagonist mode; stronger effect = lower value; max response, negative = inhibition, %; hit rate 2.5% among 360,000; in the data active = max response below about -50%; inconclusive = no clear call, values can overlap the other calls; note: % is set by controls: 0 for no effect and ±100 for the full control effect
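Cells expressing the human receptor were seeded at 1500 cells/well, incubated overnight at 37 degrees C in 5% CO2, then exposed to library compounds with dopamine controls for 90 minutes at 37 degrees C before luminescent detection.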
DRD3 agonist – activates the human D3 dopamine receptor; P35462; D3R DiscoveRx beta-arrestin cells, luminescence, 90 min; max activation, %; hit rate 0.58% among 410,000; in the data active = max activation above about 30%; note: 0% is about no effect
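Agonist mode: compounds and dopamine controls were applied to plated cells for 90 min at 37 degrees C after an overnight attachment at 1500 cells/well. Luminescent read-out followed 30 - 60 minutes at room temperature with DiscoveRx detection reagent.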
B2AR arrestin – agonists driving beta-arrestin recruitment to human beta2-adrenergic receptor; P07550; AID 492947; hit rate 0.02% among 330,000; beta-arrestin recruitment to beta2AR, cell-based reporter; Potency, µM (top dose mostly 46.1 µM), without a hit: top-dose activation, most hits filed as activators; active = well fitted activation curve with a large enough effect; inconclusive = small, poorly fitted or top-dose-only effect;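 note: potency is the fitted concentration of half-maximal effect; 0% = DMSO controls and full agonism = EC100 isoproterenol or metaproterenol; nearly all actives have a fitted effect of over 65% in size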
TSHR antagonist – blocks TSH signaling through the human TSH receptor | hit rate 0.2% among 330,000 | activity change, negative = inhibition, % at 11.5 µM | TSHR-expressing cells, TSH-stimulated cAMP HTRF, 2 h; stronger effect = lower value | P16473 | AID 504810;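 active = activity change below a set negative limit, meaning inhibition stronger than a set level, cut at about -70% in these data; inconclusive = activity change between two set negative limits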; note: % is set by controls: 0 for no effect and ±100 for the full control effect
Target sequence (P16473 whole entry, looked up): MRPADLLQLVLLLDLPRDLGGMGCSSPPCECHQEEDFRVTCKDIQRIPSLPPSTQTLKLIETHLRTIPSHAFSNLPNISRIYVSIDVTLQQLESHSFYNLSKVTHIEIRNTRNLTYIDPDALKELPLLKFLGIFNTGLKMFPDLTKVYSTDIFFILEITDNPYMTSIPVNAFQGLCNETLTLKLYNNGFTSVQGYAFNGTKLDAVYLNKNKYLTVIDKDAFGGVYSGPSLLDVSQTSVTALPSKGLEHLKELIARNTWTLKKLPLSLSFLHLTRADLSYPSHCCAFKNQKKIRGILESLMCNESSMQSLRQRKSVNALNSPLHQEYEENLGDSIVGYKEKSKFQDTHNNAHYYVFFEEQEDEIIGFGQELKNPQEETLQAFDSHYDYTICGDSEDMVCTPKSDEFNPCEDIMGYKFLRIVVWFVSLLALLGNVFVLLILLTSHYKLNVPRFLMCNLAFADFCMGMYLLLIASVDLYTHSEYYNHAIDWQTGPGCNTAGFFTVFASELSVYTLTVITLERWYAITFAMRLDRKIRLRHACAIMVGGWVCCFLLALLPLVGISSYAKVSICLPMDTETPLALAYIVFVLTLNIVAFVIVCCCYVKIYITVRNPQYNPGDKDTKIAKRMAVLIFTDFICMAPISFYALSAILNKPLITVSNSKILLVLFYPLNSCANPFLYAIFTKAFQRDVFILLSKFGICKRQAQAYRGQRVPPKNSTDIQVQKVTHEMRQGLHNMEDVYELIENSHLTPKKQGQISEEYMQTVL
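Competitive HTRF cAMP read-out (cryptate anti-cAMP antibody, cAMP-d2; 30 min, room temperature) in freshly harvested TSHR cells. Compounds added before TSH at EC80 (4nM final), followed by 2 hours' incubation at 37 deg C.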
* = called active by the depositor; ? = inconclusive; · = not tested or not shown. Hits are enriched below; roughly 2.9% of the tested compounds scored in any of these assays.

SMILES	D3 antag	DRD3 agonist	B2AR arrestin	TSHR antagonist
CCOC(=O)c1c(NC(C)=O)sc2c(OCCN(CC)CC)c(Br)ccc12	-21	5	0%	25
COC(=O)c1ccc(CNC(=O)CNc2cc(C(F)(F)F)ccc2N2CCOCC2)cc1	-57*	-9	0%	-10
C=CCN1CCN(C(=O)c2ccc(-c3ccccc3)cc2)CC1	-28	-10	0%	-5
CCc1ccc(NS(=O)(=O)c2ccc3[nH]cc(C(=O)NCCCOC(C)C)c(=O)c3c2)cc1	·	7	·	·
CCC(C)Sc1cccc(-c2nc3ccc(C)cn3c2NCc2ccccc2)c1 (stereo not given)	43	17	-2%	-79*
CN(C)CC/C=C1/c2ccccc2Sc2c(O)cc(Cl)cc21	?	-20	0%	27
Cc1ccccc1NC(=O)CCC(=O)N/N=C/c1cc([N+](=O)[O-])ccc1O	-58*	-14	0%	-5
COc1cccc(/C=C/c2ccc3cccc(O)c3n2)c1	-56*	-21	1%	-2
Cc1ccc2c(c1)C(=O)C(=O)N2Cc1ccc(C(F)(F)F)cc1	-51*	-30	1%	13
O=c1c(Cl)c(Cl)cnn1Cc1nnc(-c2ccccc2Br)o1	-81*	-16	0%	-18
O=C(Cc1ccc(F)cc1)N1CCC(c2nc3c(nnn3Cc3ccc(Cl)cc3)c(=O)[nH]2)CC1	·	-20	·	·
O=C1/C(=C\c2ccc(Cl)c(Cl)c2)CN(C(=O)CCN2CCOCC2)C/C1=C/c1ccc(Cl)c(Cl)c1	-79*	-21	·	·
COCCNC(=O)c1cnn(-c2ccc(C)cc2C)c1C1CCN(C(=O)OC(C)(C)C)CC1	·	7	·	·
Cc1nc(C(=O)NCC(=O)c2ccccc2)c(C(F)(F)F)o1	-59*	-12	-1%	10
c1ccc(-n2cc(CNCCc3cscn3)c(-c3ccc4c(c3)OCO4)n2)cc1	-62*	-24	0%	-5
CCCn1c(Nc2nc3ccccc3n2C)nc2ccccc21	-102*	-23	?	-4
CC1C/C(=N\NC(=S)NCc2ccccc2)CC(C)(C)C1 (stereo not given)	-56*	-21	?	-5
Nc1c(-c2nc(-c3ccccc3Cl)no2)nnn1-c1ccccc1C(F)(F)F	·	-4	·	·
CCOC(=O)Cn1c(=O)oc2cc(S(=O)(=O)Nc3cccc(C)c3)ccc21	-59*	-4	0%	-15
Cc1cc(C)c(S(=O)(=O)/N=C2\C=C(Nc3ccc(C(=O)O)cc3)C(=O)c3ccccc32)c(C)c1	-77*	-34	-2%	-48
CC(=O)N1CCN(c2ccc(NC(=O)c3ccc(C(C)(C)C)cc3)cc2)CC1	-89*	17	0%	-4
Cc1cc(Cl)c(OCCCN2CCCCC2)c(Br)c1	-2	-25	-2%	18
CCOc1cc(/C=N/NC(=O)c2cc(-c3cccc(OC)c3)nc3ccccc23)ccc1O	96	35*	·	·
COc1ccc(/C=C/C(=O)NC(=S)NNC(=O)c2cccs2)cc1OC	1	5	0%	-3
CC(=O)c1ccc(O)c(CSc2nncn2C)c1	8	1	3%	42
SMILES	D3 antag	DRD3 agonist	B2AR arrestin	TSHR antagonist
Cc1cccc(CSc2ccc3nnc(CCNS(=O)(=O)c4ccccc4)n3n2)c1	·	0	·	·
COc1ccccc1CN1CCc2c([nH]c3ccccc23)C1	-90*	-6	0%	-8
CCOC(=O)c1c(S(=O)(=O)N2CCCC(C(=O)Nc3cccc(CC)c3)C2)c(C)n(CC)c1C (stereo not given)	·	-10	·	·
COc1ccc(-n2ncc(N(C)n3cccc3)c(Cl)c2=O)cc1	-23	2	0%	1
OCC1(CCc2ccccc2)CCCN(C/C=C/c2ccccc2)C1 (stereo not given)	-68*	-23	0%	-8
CCC(C)Sc1cccc(-c2nc3cc(C)ccn3c2NC2CCCCC2)c1 (stereo not given)	7	3	0%	-17
O=C(c1ccc([N+](=O)[O-])cc1[N+](=O)[O-])N1CCc2ccccc21	-51*	-13	-1%	7
CCn1ccnc1CNC(=O)c1ccc2oc(CCCc3ccccc3)nc2c1	-51*	-15	0%	3
Fc1ccccc1NC(=S)N/N=C/c1ccccc1Br	-79*	-20	-1%	6
CCCN(c1ccc(C(=O)OC)cc1)S(=O)(=O)c1ccccc1	5	6	0%	0
CCOc1cc(N(CC)CC)ccc1/C=C(/C#N)c1nc2ccccc2[nH]1	-54*	-7	0%	3
CC1(Oc2cnc(Cl)c3ccccc23)CCN(Cc2ccc(-c3ccccn3)cc2)C1 (stereo not given)	0	-2	·	·
CCN1CCN(C2=C(Cl)C(=O)N(Cc3ccccc3)C2=O)CC1	-50*	-7	0%	3
Cc1cc(N2CCN(C)CC2)nc2ccc(NC(=S)NCCCN3CCc4ccccc4C3)cc12	-84*	-20	0%	-2
Cc1cc(C)nc(SCC(=O)Nc2ccc(S(=O)(=O)Nc3ncccn3)cc2)n1	4	34*	0%	58
O=C(c1ccccc1)N1CCN(CC(O)COC2CCCCC2)CC1 (stereo not given)	?	-7	0%	-5
CN1Cc2cccc3c2C(Cc2ccccc2S3)C1 (stereo not given)	-64*	-9	-1%	1
CC(Sc1nc(=O)cc(N)n1CCc1ccccc1)C(=O)Nc1ccc(Cl)cc1 (stereo not given)	·	1	·	·
COc1ccc(C(CNC(=O)C(C)Oc2ccc(Br)cc2)N2CCCC2)cc1 (stereo not given)	-81*	-23	0%	2
CCc1ccccc1OCc1nc2ccc(S(=O)(=O)N3CCOCC3)cc2[nH]1	-56*	-2	0%	4
CCCCN1CCC(n2c(=O)[nH]c3ccccc32)CC1	·	·	·	-12
Cc1cc(C)n2nc(CNC(=O)c3cccc(Cl)c3)nc2n1	·	-9	·	·
O=C(O)c1cc(-n2nnnc2SCc2ccc([N+](=O)[O-])cc2)ccc1Cl	-54*	-7	0%	-8
Cc1ccc(NC(=O)C(C)OC(=O)c2ccc(NS(=O)(=O)c3ccc(F)c(F)c3)cc2)cc1 (stereo not given)	14	-1	-1%	-9
Cc1ccc(C)c(NC(=O)CCN2CCc3ccccc3C2)c1	-108*	-14	0%	1
O=C(N/N=C/C=C/c1ccccc1[N+](=O)[O-])c1ccncc1	19	-10	-1%	-6
COc1ccc(Cl)cc1C(=O)NNC(=O)COC(=O)CCN=C1NS(=O)(=O)c2ccccc21	-108*	-65	0%	0
